Laboratory results published in PubChem BioAssay (EPA / NIEHS).
Calls of active or inactive are those of the source. The calls were made as follows: active = hit-call score of the fitted dose curve at least 0.9, where 1 is the maximum; inactive = score below 0.9.

What was measured:
[1] = ATG_E_Box_CIS: Attagene CIS-FACTORIAL HepG2 Assay for human Enhancer Box (E-box) (AID 2282936); details: HepG2 E-box cis-reporter transcription, actives raise or lower the signal
Procedure, shortened: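 In this cell-based setup, HepG2 cells bearing transfected promoter-driven reporter units were exposed to chemicals for 24 h; reporter transcripts were amplified, 6-FAM-labelled, cut with HpaI and sized by capillary electrophoresis.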

[2] = ATG_M_61_CIS: Attagene CIS-FACTORIAL HepG2 Assay for M61 Transcription Factor (Internal Marker) (AID 2282937); details: HepG2 Attagene CIS-FACTORIAL M61 internal marker reporter; actives raise or lower the signal
Procedure, shortened: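 Background-control endpoint: HepG2 cells with cis-regulated reporter constructs, 24 h exposure, reporter mRNA detected via fluorescent primer extension and capillary electrophoresis; values from bidirectional fitting with DMSO baseline.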

[3] = ATG_EGR_CIS: Attagene CIS-FACTORIAL HepG2 Assay for human Early Growth Response 1 (EGR1) (AID 2282938); details: HepG2 Attagene CIS-FACTORIAL EGR reporter mRNA; actives raise or lower the signal
Procedure, shortened: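 Endpoint derived by bidirectional fitting versus DMSO vehicle. Method: cis-promoter reporter units transfected into HepG2, 24 h dosing, RNA isolation, RT-PCR with 6-FAM primer extension and HpaI digestion, then capillary electrophoresis fluorescence detection.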

[4] = ATG_M_19_CIS: Attagene CIS-FACTORIAL HepG2 Assay for M19 Transcription Factor (Internal Marker) (AID 2282939); details: HepG2 Attagene CIS-FACTORIAL M19 internal marker reporter; actives raise or lower the signal
Procedure, shortened: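 Chemical-treated HepG2 (24 h) with MRTU constructs; reporter transcripts detected by fluorescent RT-PCR fragment analysis on capillary electrophoresis. Internal background marker, DMSO as baseline.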

[5] = ATG_ERE_CIS: Attagene CIS-FACTORIAL HepG2 Assay for Estrogen Response Element (ERE) (AID 2282940); details: HepG2 ERE cis-reporter, Attagene RNA transcript; actives raise or lower the signal
Procedure, shortened: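 Human liver cells (HepG2) bearing transiently transfected, promoter-regulated reporter units were exposed 24 h. Reporter mRNA induction was detected by capillary electrophoresis of labelled RT-PCR products and fitted bidirectionally to DMSO.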

[6] = ATG_Ets_CIS: Attagene CIS-FACTORIAL HepG2 Assay for human Erythroblast Transformation Specific (ETS) (AID 2282941); details: HepG2 ETS cis-reporter transcription, actives raise or lower the signal
Procedure, shortened: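 Cis-regulated reporter mRNA induction in HepG2 (transient transfection), 24 h exposure, RT-PCR plus capillary electrophoresis detection; DMSO serves as negative control and baseline.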

[7] = biological target: Hepatocyte nuclear factor 3-beta (Homo sapiens) (UniProt Q9Y261); experiment: ATG_FoxA2_CIS: Attagene CIS-FACTORIAL HepG2 Assay for human Forkhead box A2 (FOXA2) (AID 2282942); details: HepG2 cis-reporter transcription factor activity, 24 h; actives raise or lower the signal
Procedure, shortened: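 Measured: reporter mRNA induction or loss in HepG2 transiently carrying multiple cis-regulated reporter units, 24 h after dosing. Quantified by RT-PCR plus capillary electrophoresis, normalised to DMSO.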

[8] = ATG_FoxO_CIS: Attagene CIS-FACTORIAL HepG2 Assay for human Forkhead box O (FoxO) (AID 2282943); details: HepG2 Attagene cis-reporter, FoxO element, mRNA; actives raise or lower the signal
Procedure, shortened: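 HepG2 cells transiently transfected with cis-element-driven reporter units report endogenous FoxO activity. After 24 h chemical exposure, reporter mRNA quantified by RT-PCR, fluorescent labeling, HpaI digestion and capillary electrophoresis; bidirectional fit versus DMSO.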

[9] = ATG_GATA_CIS: Attagene CIS-FACTORIAL HepG2 Assay for human GATA Binding Protein (AID 2282944); details: HepG2 GATA cis-element reporter, Attagene multiplex mRNA; actives raise or lower the signal
Procedure, shortened: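 Transfected cis-reporter HepG2 cells were treated with chemicals for 24 hours. Total RNA was then converted to cDNA, amplified with reporter-specific primers and analysed by fluorescent capillary electrophoresis, using DMSO-treated wells as baseline.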

[10] = ATG_GLI_CIS: Attagene CIS-FACTORIAL HepG2 Assay for human Zinc Finger Protein GLI1 (AID 2282945); details: HepG2, Attagene cis-factorial reporter mRNA, GLI element; actives raise or lower the signal
Procedure, shortened: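 Transiently transfected HepG2 cells report endogenous transcription factor activity via cis-element-driven reporter units. After 24 h compound exposure, reporter mRNA was measured by RT-PCR with capillary electrophoresis; bidirectional fitting against DMSO baseline.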

Measured: AC50

Sequence of Hepatocyte nuclear factor 3-beta (Homo sapiens) (Q9Y261 whole entry, looked up): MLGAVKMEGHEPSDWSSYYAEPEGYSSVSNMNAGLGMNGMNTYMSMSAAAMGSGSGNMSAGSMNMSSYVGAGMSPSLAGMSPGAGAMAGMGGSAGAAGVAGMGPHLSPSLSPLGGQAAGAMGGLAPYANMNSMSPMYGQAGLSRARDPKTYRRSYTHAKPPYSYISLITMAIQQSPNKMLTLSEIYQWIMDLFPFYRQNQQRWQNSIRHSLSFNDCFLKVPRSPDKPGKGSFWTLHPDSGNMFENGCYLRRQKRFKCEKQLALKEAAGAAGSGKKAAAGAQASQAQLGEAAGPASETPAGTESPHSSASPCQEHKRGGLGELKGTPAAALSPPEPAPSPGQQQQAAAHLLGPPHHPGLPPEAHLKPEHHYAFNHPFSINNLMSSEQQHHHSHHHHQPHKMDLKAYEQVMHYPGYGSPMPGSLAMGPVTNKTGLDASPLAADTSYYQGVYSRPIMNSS

CCCCCCCCO
inactive: all assays above

C=CC(=C)CCC=C(C)C
inactive: all assays above

CC(C)=CCCC(C)CCO (stereo not drawn)
active: [5] 65.7 µM
inactive: all other assays above

CC[C@H](C)C(=O)O[C@H]1C[C@@H](C)C=C2C=C[C@H](C)[C@H](CC[C@@H]3C[C@@H](O)CC(=O)O3)[C@H]21
active: [5] 8.11 µM
inactive: all other assays above

CCOC(=O)COc1ccc2c(c1)CC(NCC(O)c1cccc(Cl)c1)CC2 (stereo not drawn)
inactive: all assays above

Nc1ccc(Nc2ccccc2)cc1
active: [5] 35.1 µM
inactive: all other assays above

CC[C@H]1CC[C@H](NCc2cc3c(cc2OC)[C@H]2C[C@H]2C(=O)N3C)[C@H](c2ccccc2)N1
active: [3] 71.3 µM | [6] 100 µM | [8] 100 µM
inactive: all other assays above

O=P(OC(CCl)CCl)(OC(CCl)CCl)OC(CCl)CCl
active: [3] 63.5 µM | [4] 149 µM | [6] 156 µM | [8] 169 µM | [10] 145 µM
inactive: all other assays above

COC(=O)c1c(Cl)c(Cl)c(C(=O)OC)c(Cl)c1Cl
inactive: all assays above

Cc1ccc(S(=O)(=O)O)cc1C
inactive: all assays above

O=C(O)c1cccc(Oc2ccccc2)c1
inactive: all assays above

COc1ccc2sc(C(=O)Nc3nnn[nH]3)c(OC(C)C)c2c1
active: [3] 146 µM | [5] 25.7 µM
inactive: all other assays above

CC(C)=CCCC(C)=CC=O
active: [3] 100 µM | [5] 100 µM
inactive: all other assays above

CCn1nc(Cc2ccccc2)cc1C1CCN(C[C@H]2C[C@H](N(C)[C@@H](C(=O)O)C(C)C)C[C@@H]2c2cccc(F)c2)CC1
active: [1] 79.3 µM | [3] 155 µM | [5] 5.55 µM
inactive: all other assays above

Cc1ccc(N)cc1O
inactive: all assays above

COc1cccc(-c2ccc(/C=C\CN3CCCCCC3)cc2Cl)c1
inactive: all assays above

Cn1cnc([N+](=O)[O-])c1Sc1ncnc2nc[nH]c12
active: [5] 29 µM
inactive: all other assays above

O=C(NS(=O)(=O)/C=C/c1ccccc1)c1ccc(F)cc1Cl
inactive: all assays above

O=c1[nH]c2ccc(S(=O)CCN3CCC(Cc4ccc(F)cc4)CC3)cc2o1 (stereo not drawn)
active: [3] 121 µM
inactive: all other assays above

O=c1n(CC2CO2)c(=O)n(CC2CO2)c(=O)n1CC1CO1 (stereo not drawn)
active: [3] 100 µM | [6] 100 µM | [8] 31.7 µM
inactive: all other assays above

CC(C)CCO
inactive: all assays above

CCC(C)(C)C(=O)O[C@H]1C[C@@H](C)C=C2C=C[C@H](C)[C@H](CC[C@@H]3C[C@@H](O)CC(=O)O3)[C@H]21
active: [5] 6.94 µM
inactive: all other assays above

CCCC(=O)OCC
inactive: all assays above

COc1ccc(-n2nc(C(F)F)cc2-c2ccc(S(C)=O)cc2)cc1 (stereo not drawn)
inactive: all assays above

C=CCCCCCCCCC(=O)O
inactive: all assays above

CC/C(=C\C(=N/O)C(N)=O)C(C)[N+](=O)[O-] (stereo not drawn)
inactive: all assays above

Cn1c(=O)cc(Oc2ccc(F)cc2F)c2cnc(NCC(C)(C)O)nc21
inactive: all assays above

COC(=O)CC(=O)OC
inactive: all assays above

CCCCC(CC)COC(=O)CCCCCCCCC(=O)OCC(CC)CCCC (stereo not drawn)
inactive: all assays above

O=C1CCCCCN1
not listed: [5]
inactive: all other assays above

CCOc1cccc(-n2cc(C(=O)N3CCN(c4cc(C(=O)O)c5ccccc5c4)CC3)nc2-c2ccc(C)cc2)c1
active: [3] 27.1 µM
not listed: [5]
inactive: all other assays above

CCCCC(CC)COC(=O)c1ccc(C(=O)OCC(CC)CCCC)cc1 (stereo not drawn)
not listed: [5]
inactive: all other assays above

C[C@](N)(Cc1ccc(O)c(O)c1)C(=O)O
not listed: [5]
inactive: all other assays above

Nc1nc2ncc(CNc3ccc(C(=O)N[C@@H](CCC(=O)O)C(=O)O)cc3)nc2c(=O)[nH]1
not listed: [5]
inactive: all other assays above

C1N2CN3CN1CN(C2)C3
not listed: [5]
inactive: all other assays above

CC(C)(O)c1coc(S(=O)(=O)NC(=O)Nc2c3c(cc4c2CCC4)CCC3)c1
not listed: [5]
inactive: all other assays above

On1ccccc1=S
active: [1] 8.78 µM
not listed: [5]
inactive: all other assays above

COC(=O)c1ccccc1O
inactive: all assays above

CCCCCCCCCCCCCCCO
active: [8] 175 µM
not listed: [5]
inactive: all other assays above

O=C1CCC(N2C(=O)c3ccccc3C2=O)C(=O)N1 (stereo not drawn)
not listed: [5]
inactive: all other assays above

COCCOc1cc2cc(C(=O)NC3CCN(C(C)C)CC3)n(CC(=O)Nc3ccc(Cl)cn3)c2cn1
active: [1] 100 µM | [3] 123 µM
not listed: [5]
inactive: all other assays above

CC[C@H]1OC(=O)[C@H](C)[C@@H](O[C@H]2C[C@@](C)(OC)[C@@H](O)[C@H](C)O2)[C@H](C)[C@@H](O[C@@H]2O[C@H](C)C[C@H](N(C)C)[C@H]2O)[C@](C)(O)C[C@@H](C)C(=O)[C@H](C)[C@@H](O)[C@]1(C)O
not listed: [5]
inactive: all other assays above
